Laboratory results: PubChem BioAssay (NCI)
Compounds without any hit were thinned out: in the full panel of roughly 79,000, 15% have a hit. Cut-off read from the data, not from the text of the source: active = growth inhibition above about 70%; inactive = the rest.

How the values were obtained:
[1] = NCI Yeast Anticancer Drug Screen. Data for the rad50 strain (AID 155);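 note: 0% = growth of vehicle-only cultures of the same strain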; settings: S. cerevisiae rad50 strain growth inhibition; at 50.0 µM; active compounds read high
Outline: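 Genetically altered yeast (DNA repair pathway); compound treatment; growth inhibition vs vehicle ctrl.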

[2] = NCI Yeast Anticancer Drug Screen. Data for the mec2-1 strain (AID 157); settings: S. cerevisiae mec2-1 strain, at 50.0 µM, active compounds read high
Outline: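 Each compound was tested on mec2-1 yeast, a strain altered in DNA damage repair or cell cycle control. Growth inhibition is reported relative to vehicle.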

[3] = NCI Yeast Anticancer Drug Screen. Data for the sgs1 mgt1 strain (AID 161);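 note: 0% = growth of cultures given vehicle only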; settings: S. cerevisiae sgs1 mgt1 strain, at 50.0 µM, active compounds read high
Outline: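 Mutant yeast exposed to compound; growth scored against vehicle-only wells.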

[4] = NCI Yeast Anticancer Drug Screen. Data for the cln2 rad14 strain (AID 165);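 note: 0% = growth equal to vehicle treated cultures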; settings: S. cerevisiae cln2 rad14 strain, at 50.0 µM, active compounds read high
Outline: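 Test compounds were added to cln2 rad14 yeast cultures; inhibition of growth was then determined by comparison with vehicle treatment.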

[5] = NCI Yeast Anticancer Drug Screen. Data for the bub3 strain (AID 167); settings: S. cerevisiae bub3 mutant strain, at 50.0 µM, active compounds read high
Outline: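 Yeast carrying a defined mutation is treated with each compound, and growth is compared with that of vehicle-exposed cells to give inhibition.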

[6] = NCI Yeast Anticancer Drug Screen. Data for the mlh1 rad18 strain (AID 175); settings: S. cerevisiae mlh1 rad18 strain growth inhibition; at 50.0 µM; active compounds read high
Outline: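 Inhibition values reflect reduced growth of mutant yeast versus vehicle-treated controls following compound exposure; the mutations affect DNA damage repair.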

Measured: growth inhibition

CC1=C(C)C(=O)O[C@@H]([C@](C)(O)[C@]2(O)CC[C@@]3(O)[C@@H]4C[C@H]5O[C@]56CC=CC(=O)[C@]6(C)[C@H]4CC[C@]23C)C1
inactive: [1] 45.1% | [2] 64.7% | [3] 43.8% | [4] 27.3% | [5] 45.9% | [6] 40.2%

CCCCN1CCC2(C)c3cc(O)ccc3CC1C2CC (centres undefined)
inactive: [1] 6.8% | [2] 9.5% | [3] 4.4% | [4] -46.6% | [5] 11.3% | [6] 12.7%

BrCC[N+]12CCCN1CCC2
inactive: [1] -7.95% | [2] -31.4% | [3] 3.25% | [4] 0.2% | [5] -7.05% | [6] -31.3%

COc1cc(-c2ccc(N)c(OC)c2)ccc1N
inactive: [1] 26.7% | [2] 7.9% | [3] 20.2% | [4] 5.8% | [5] -2.45% | [6] 30.1%
